Shown are actives, neighbours in structure and some others; about 6.2% of the full set was active somewhere.
ATXN viability: cell viability loss in ATXN counter-screen; S2 cells (HEK-293 line with an ATXN2-luciferase reporter) viability, CellTiter-Fluor protease fluorescence, 24 h; hit rate 0.49% among 400,000; AID 651635; Potency, µM (top dose mostly 56.7 µM), most hits filed as cytotoxic; also: nearly all actives have a fitted effect of over 40% in size
HT1080-NT tox: kills 2HG-producing HT-1080-NT fibrosarcoma cells; HT-1080-NT fibrosarcoma viability, CellTiter-Glo ATP luminescence, 48 h; Potency, µM (highest dose often 46.1 µM), for the others: at the top dose activity, negative = less viability, usual class: cytotoxic; hit rate 1.6% among 360,000;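 also: NT is the 2HG producing partner of a matched IDH1 knockdown line; 0% = DMSO-treated cells and -100% = media-only wells without cells; nearly all actives have a fitted effect of over 55% in size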
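Compounds were tested in concentration-response format on HT-1080-NT cells for 48 hours at 37 degrees C. Cell viability came from CellTiter-Glo luminescence; curves were classified by r2, response magnitude and activity.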
KB-3-1 tox: kills parental KB-3-1 adenocarcinoma cells | KB-3-1 viability, CellTiter-Glo ATP luminescence, 72 h | Potency, µM (doses to about 46.1 µM), most hits filed as cytotoxic | hit rate 1.4% among 400,000 | AID 1347075; also: % is scaled to controls: 0 for no effect and ±100 for the full control effect; nearly all actives have a fitted effect of over 60% in size
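Cytotoxicity in the drug-sensitive parental line KB-3-1 was scored as loss of CellTiter-Glo luminescence following 72 h incubation with compound. Values come from curve fitting of normalized concentration-response data.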
HT1080 IDH1KD tx: toxicity to HT-1080 IDH1 knockdown cells (counter line); AID 686971; Potency, µM (top dose mostly 46.1 µM), for inactives: top-dose activity, negative = toxicity, usual class: cytotoxic; HT-1080 IDH1 knockdown viability, ATP luminescence, 48 h; hit rate 2% among 360,000;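 also: 0% = DMSO wells and -100% = cell-free medium wells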
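Viability of IDH1-knockdown HT-1080 fibrosarcoma cells was assessed by CellTiter-Glo after 48 h at 37 °C with titrated compound; concentration-effect curves were classified by fit quality and response size.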
KB-V1 MDR tox: kills drug-selected multidrug resistant KB-V1 cells. KB-V1 MDR cells viability, CellTiter-Glo, 72 h. AID 1347076. Potency, µM (top dose mostly 46.1 µM), actives largely listed as cytotoxic. hit rate 3.4% among 400,000; also: % is scaled to controls: 0 for no effect and ±100 for the full control effect; nearly all actives have a fitted effect of over 60% in size
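Cells of the MDR subline KB-V1 are plated, dosed with compound at multiple concentrations, and incubated 72 h at 37 degrees C; CellTiter-Glo is then added and luminescence read after 10 min.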
ATXN2 expr inh: inhibitors of ATXN2 expression | HEK-293 ATXN2-luciferase reporter, luminescence, 24 h | Potency, µM (doses to about 57 µM), without a hit: at the highest dose activity change, negative = inhibition, usual class: inhibitors | hit rate 0.72% among 360,000; also: % is scaled to controls: 0 for no effect and ±100 for the full control effect; nearly all actives have a fitted effect of over 55% in size
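qHTS (up to 57 uM final) was run with 24 h compound exposure of reporter cells at 37 °C. Each well was multiplexed: SteadyGlo luminescence measured ATXN2-luciferase expression after a fluorogenic Gly-Phe-AFC viability readout (25 uM final).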
Active calls of the source: *; i = inactive; u = inconclusive; x = no result given; ! = not confirmed by another sample. Calls follow the shape of the dose curve; as a rule, active = well fitted curve in the direction sought with a large enough effect; inconclusive = small, poorly fitted or top-dose-only effect, or another doubt; inactive = no such curve, though single readings can be large; an effect the other way counts as inactive or inconclusive. Potency is read from the fitted curve at half-maximal effect.

SMILES	ATXN viability	HT1080-NT tox	KB-3-1 tox	HT1080 IDH1KD tx	KB-V1 MDR tox	ATXN2 expr inh
Clc1ccccc1CSc1nncn1NC/C=C/c1ccccc1	i	-2%	i	-10%	21µM*	-7%
COc1ccc(-n2c(=O)c3c4c(sc3n(Cc3cc(C)ccc3C)c2=O)CN(C(C)=O)CC4)c(OC)c1	i	x	i	x	i	u
OC(c1ccccc1)(c1ccccc1)C1CCN(CCCOc2ccc3c(c2)CCCC3)CC1	25µM*	15µM*	u	13µM*	21µM*	18µM*
Cc1nc2c(OCc3cccc(Cl)c3)cccn2c1N(C)Cc1cccs1	u	u	u	u	18µM*	u
Cc1ccc(S(=O)(=O)N2CCN(c3nc(-c4cccs4)nc(C)c3C)CC2)cc1	x	x	i	x	i	x
CC1=C/C(=C(\c2cc(C)c(O)c(Br)c2)c2ccccc2S(=O)(=O)O)C=C(Br)C1=O	11µM*	u	u	u	u	u
Cn1c(=O)n(C)c2cc(N3CCOCC3)c(NS(=O)(=O)c3ccc(Br)cc3)cc21	i	x	i	x	i	5%
COc1ccc(-n2cc(-c3ccc4c(c3)OCO4)n(CC(=O)Nc3cccc(C)c3)c2=O)cc1	i	x	i	x	i	10%
O=C(CSc1ccccc1F)NCCN1C(=O)CSC1=O	i	-1%	i	1%	i	-3%
Cc1ccc2scc(N3CCN(c4ccccc4)CC3)c(=O)c2c1	u	x	i	x	i	2%
Cc1ccccc1-c1nc(CS(=O)(=O)CC(=O)NCC(C)c2ccccc2)c(C)o1 (centres undefined)	i	x	i	x	u	-13%
CCC(=O)N(CCC(c1ccco1)c1ccccc1OC)Cc1cccs1 (centres undefined)	x	-1%	i	-23%	u	x
Cc1ccccc1NC(=O)c1c(NC(=O)c2ccncc2)sc2c1CCC(C(C)(C)C)C2 (centres undefined)	i	x	i	x	u	-1%
O=C1CC(N2CCN(C/C=C/c3ccccc3)CC2)C(=O)N1CCc1ccccc1 (centres undefined)	i	u	i	-24%	12µM*	u
CCCc1nc(-c2ccc(-c3ccc(F)cc3)cc2)no1	i	12%	i	6%	21µM*	40%
CCN1C(=O)c2cccc3c(Cl)ccc(c23)C1=O	x	22%	i	22%	i	-28%
O=[N+]([O-])c1ccc(NNC(=S)Nc2ccccc2)cc1	u	20µM*	u	u	u	-29%
CC1CC1C(=O)Nc1ccc(S(=O)(=O)N2CCCCC2)cc1 (centres undefined)	i	-4%	i	-2%	10µM*	-2%
CCc1nc(N2CCC(C)CC2)c2oc3ccccc3c2n1	u	u	i	u	9.2µM*	-38%
CCCCC(O)(c1ccc(F)cc1)C(CN1CCOCC1)c1ccc(Cl)cc1 (centres undefined)	i	u	u	u	8.2µM*	-29%
C/C(=N\OCC(=O)Nn1c(C)nc2ccccc2c1=O)c1ccccc1	i	15%	i	13%	16µM*	3%
Cc1cc(-n2c(C)cc(C(=S)N3CCOCC3)c2C)ccc1Br	i	7%	u	-2%	8.2µM*	-16%
O=C(COc1ccc(F)cc1)NCc1ccc2c(c1)CCN2C(=O)c1ccc(F)cc1	x	x	i	x	i	x
Cc1ccc2nc(SCC(=O)N3CCC4(CC3)CC4C(=O)Nc3ccc(F)c(F)c3)[nH]c2c1 (centres undefined)	i	x	x	x	x	x
CCc1nc2ccc(C(=O)Nc3ccc(C(=O)N(C)C)cc3)cn2c1N(C)CCCc1ccccc1	28µM*	-6%	i	-10%	i	u
SMILES	ATXN viability	HT1080-NT tox	KB-3-1 tox	HT1080 IDH1KD tx	KB-V1 MDR tox	ATXN2 expr inh
CCCc1nc2oc3c(NCc4ccccn4)ncnc3c2c2c1COC(C)(C)C2	i	-1%	i	-2%	u	3%
COc1cccc(-c2cc(C(=O)Nc3cccnc3)c3ccccc3n2)c1	u	-3%	i	-4%	u	-23%
O=C(C[C@@H]1C[C@H]2c3cc(NC(=O)c4cccnc4)ccc3O[C@H]2[C@H](CO)O1)NCc1ccc(Oc2ccccc2)cc1	u	u	18µM*	u	i	u
Cc1ccc(CNC(=O)c2nc(S(=O)(=O)Cc3ccc(C)cc3)ncc2Cl)cc1	i	x	u	x	u	5%
c1ccc2[nH]c(-c3ccnc4ccccc34)nc2c1	i	2%	i	-1%	i	52%
COc1ccccc1OCC(=O)NCCc1nc2ccccc2[nH]1	i	0%	i	-3%	i	-4%
O=C(NCCCn1ccnc1)c1cc2nc(-c3ccc(Br)cc3)cc(C(F)(F)F)n2n1	u	23µM*	i	u	i	u
CCCCOc1ncnc2c1[nH]c1ccc(OC)cc12	i	-3%	i	1%	i	22%
CN(C)c1ccc(CNC(=O)Cn2ccc3cc(S(=O)(=O)N4CCCCCC4)ccc32)cc1	i	x	i	x	i	-5%
Cc1ccc(CNc2nc(C)c(-c3ccn(CCN4CCOCC4)n3)s2)o1	i	x	x	x	x	x
CN1CCN(CCOC2Cc3ccccc3Sc3ccc(Cl)cc32)CC1 (centres undefined)	i	-6%	u	-4%	23µM*	-16%
CCN(CC)S(=O)(=O)c1cccc(C(=O)Nc2cccnc2)c1	i	5%	i	6%	21µM*	2%
COc1ccccc1-c1ncn(Cc2cccc(-c3ccccc3)c2)c1-c1cc(C)cc(C)c1	x	u	u	u	16µM*	x
CCC[C@H]1C[C@H](C(=O)N[C@@H]([C@@H]2O[C@@H](SC)[C@@H](O)[C@@H](O)[C@@H]2O)[C@H](C)Cl)N(C)C1	x	x	x	x	x	-2%
O=C(N[C@@H]1c2ccccc2C2(CCN(C(=O)c3cc4ccccc4oc3=O)CC2)[C@H]1O)c1cccnc1	i	x	x	x	x	x
Cc1ccccc1/C=C/c1nc2ccccc2c(=O)n1CCc1ccccc1	x	-7%	i	1%	2.6µM*	-4%
CC(=O)Oc1ccccc1Cn1c(C)c(C(=O)NCc2cccc([N+](=O)[O-])c2)sc1=O	i	-10%	i	-13%	18µM*	-15%
Cn1c(Cn2nnc3ccccc32)nnc1SCC(=O)N1c2ccccc2Sc2ccccc21	i	u	i	u	16µM*	-8%
O=C(Nc1ccccc1)C12CC3CC(C1)CC(n1cnc([N+](=O)[O-])n1)(C3)C2	i	1%	i	5%	i	5%
COc1ccc(-n2nc3c(N4CCC(C(=O)NCc5cccc(F)c5)CC4)nnc(C)c3c2C)cc1	u	x	i	x	i	u
CCN(C(=O)COc1cc(=O)n(CC)c2ccccc12)c1cccc(Cl)c1	u	-11%	u	12%	2.1µM*	15%
Cc1cc(C2CCCCC2)n(O)c(=O)c1	20µM*!	8.2µM*	i	18µM*	u	18µM*
Cc1ccc2sc(N(CCCN(C)C)C(=O)c3ccc(S(=O)(=O)N4CCc5ccccc5C4)cc3)nc2c1C	i	21µM*	i	u	i	-29%
